Assay [1] concerns Vero E6 infected with SARS-CoV-2. Description: morphology score (similarity to uninfected cells); higher = more like uninfected cells. As to conditions: 24 h.
For assay [2] the test system is unchanged. Description: SARS-CoV-2 infection rate relative to infected DMSO; higher = more infection, active = 60 or less. As to conditions: 24 h.

Where a name gives a salt, the structure may show the parent alone.

`CO[C@@H](C)Cn1c(=O)n(C)c2cnc3ccc(-c4cncc(C(C)(C)O)c4)cc3c21` (10 µM): the morphology score in assay [1] is -0.000833. Further, the SARS-CoV-2 infection rate in assay [2] is 112% (inactive).

The molecule `CCN(CC)CCOCCOC(=O)C1(c2ccccc2)CCCC1` [carbetapentane] (10 µM) displayed a morphology score in assay [1] of 0.363. For the same molecule, the SARS-CoV-2 infection rate in assay [2] is 83% (inactive).

`CC(C)n1nccc1-c1ncccc1COc1cccc(O)c1C=O` [voxelotor] (10 µM): in assay [1], the morphology score was 0.188. The SARS-CoV-2 infection rate in assay [2] was 102% (inactive).

As to `O=c1[nH]cnc2c1cnn2[C@@H]1O[C@H](CO)[C@@H](O)[C@H]1O` [allopurinol-riboside] (10 µM), the morphology score in assay [1] came out at 0.0253. Further, the SARS-CoV-2 infection rate in assay [2] was 109% (inactive).

With `CSc1ccc2c(c1)[C@H](N1CCN(C)CC1)Cc1ccccc1S2` (racemic) [metitepine] (0.833333 µM), the morphology score in assay [1] was -0.0536. Moreover, the SARS-CoV-2 infection rate in assay [2] was 112% (inactive).

Take `CC(=O)OCC1=C(C(=O)O)N2C(=O)[C@@H](NC(=O)CSc3ccncc3)[C@H]2SC1` [cephapirin] (10 µM): in assay [1], the morphology score is -0.142. In assay [2], the SARS-CoV-2 infection rate is 93.5% (inactive).

On to `CO[C@@H]1COCC[C@@H]1N[C@@H]1CC[C@@](C(=O)N2CCc3ncc(C(F)(F)F)cc3C2)(C(C)C)C1` (10 µM), for which the morphology score in assay [1] is -0.21. The SARS-CoV-2 infection rate in assay [2] is 113% (inactive).

Take `O=C(O)Cc1ccc(OCc2ccccc2)c(Cl)c1` [benzofenac] (10 µM): the morphology score in assay [1] is -0.114. Further, the SARS-CoV-2 infection rate in assay [2] was 106% (inactive).

The molecule `CCN(CC)CCCC(C)Nc1ccnc2cc(Cl)ccc12` (stereo unspecified) [chloroquine] (10 µM) yielded a morphology score in assay [1] of 0.554. Further, in assay [2], the SARS-CoV-2 infection rate was 57.5% (active).

Consider `Cn1ncc2c(N3CCOCC3)nc(-c3cccc(O)c3)nc21` (10 µM), for which the morphology score in assay [1] is -0.103. Further, the SARS-CoV-2 infection rate in assay [2] is 114% (inactive).

For the molecule `COc1c(OCCCN2CCOCC2)ccc2c1N=C(NC(=O)c1cnc(N)nc1)N1CCN=C21` [copanlisib] (0.833333 µM), in assay [1], the morphology score was -0.0397. Moreover, the SARS-CoV-2 infection rate in assay [2] is 34% (active).

For `Nc1ncnc2c1C(=O)N(c1ccc([C@H]3CC[C@H](CC(=O)O)CC3)cc1)CCO2` (10 µM), the morphology score in assay [1] is 0.118. For the same molecule, in assay [2], the SARS-CoV-2 infection rate was 92.5% (inactive).

`O=C(O)[C@H]1CCCN(CCC=C(c2ccccc2)c2ccccc2)C1` (racemic) (10 µM) displayed a morphology score in assay [1] of 0.0757. In assay [2], the SARS-CoV-2 infection rate was 88.5% (inactive).

In the case of `O=C1NCN(c2ccccc2)C12CCN(CCCC(c1ccc(F)cc1)c1ccc(F)cc1)CC2` [fluspirilene] (10 µM), in assay [1], the morphology score turned out to be 0.056. In addition, the SARS-CoV-2 infection rate in assay [2] is 113% (inactive).

`CCN(CC)C(=O)[C@@]1(c2ccccc2)C[C@H]1CN` [milnacipran] (10 µM) had a morphology score in assay [1] of 0.0186. Besides, the SARS-CoV-2 infection rate in assay [2] was 105% (inactive).

`Cc1oc2ccccc2c1CNC(=O)NCc1cccs1` (10 µM) had a morphology score in assay [1] of 0.0505. Moreover, the SARS-CoV-2 infection rate in assay [2] is 100% (inactive).

In turn, `Oc1ccc(-c2nc3cc(O)cc(Br)c3o2)cc1` (10 µM) came in with a morphology score in assay [1] of 0.128. Moreover, in assay [2], the SARS-CoV-2 infection rate was 94.5% (inactive).

As for `S=C=Nc1ccc(N=C=S)cc1` [bitoscanate] (10 µM), the morphology score in assay [1] was -0.0255. Also, the SARS-CoV-2 infection rate in assay [2] was 106% (inactive).

In turn, `Nc1c(CC(=O)O)cccc1C(=O)c1ccccc1` [amfenac] (10 µM) returned a morphology score in assay [1] of 0.0516. Also, the SARS-CoV-2 infection rate in assay [2] is 104% (inactive).

`Nc1nccc(-c2c(-c3ccc(F)cc3)ncn2C2CCCCC2)n1` (0.833333 µM) showed a morphology score in assay [1] of 0.197. Besides, in assay [2], the SARS-CoV-2 infection rate is 103% (inactive).

Turning to `Cc1cc2cc3c(C)cc(=O)oc3c(C)c2o1` [trioxsalen] (10 µM), the morphology score in assay [1] came to 0.133. For the same molecule, in assay [2], the SARS-CoV-2 infection rate is 94% (inactive).

As for `O=C(NCC1CCCCN1)c1cc(OCC(F)(F)F)ccc1OCC(F)(F)F` (stereo unspecified) [flecainide] (10 µM), the morphology score in assay [1] was determined as 0.193. The SARS-CoV-2 infection rate in assay [2] is 87.5% (inactive).

In turn, `c1ccc(N2CCN(Cc3nc4ccccc4[nH]3)CC2)nc1` (10 µM) came in with a morphology score in assay [1] of 0.136. For the same molecule, the SARS-CoV-2 infection rate in assay [2] is 104% (inactive).

Regarding `Cc1ccc2c(c1)=C(c1ccccc1)C(C1=NN(C(=O)CCC(=O)O)C(c3ccc(Br)cc3)C1)C(=O)N=2` (stereo unspecified) (10 µM), in assay [1], the morphology score was -0.085. Moreover, the SARS-CoV-2 infection rate in assay [2] is 104% (inactive).

Consider `CC(C)(C)S(=O)(=O)N[C@H]1CC[C@H](C(=O)Nc2ccc(C(F)(F)F)cn2)CC1` [velneperit] (10 µM), for which the morphology score in assay [1] is -0.0103. Besides, in assay [2], the SARS-CoV-2 infection rate is 115% (inactive).

`Nc1cccc(-c2cc3c(Oc4cccc(O)c4)ncnc3[nH]2)c1` (0.833333 µM): the morphology score in assay [1] is 0.0833. Moreover, the SARS-CoV-2 infection rate in assay [2] was 104% (inactive).

In the case of `O=C(CCCN1CCC(n2c(=O)[nH]c3ccccc32)CC1)c1ccc(F)cc1` [benperidol] (10 µM), in assay [1], the morphology score is -0.264. Besides, in assay [2], the SARS-CoV-2 infection rate was 118% (inactive).

`CC[N+](CC)(CC)CC(=O)Nc1c(C)cccc1C` (10 µM): in assay [1], the morphology score is 0.0409. In addition, the SARS-CoV-2 infection rate in assay [2] was 104% (inactive).

Take `O=c1[nH]cc(F)c(=O)[nH]1` [5-fluorouracil] (0.833333 µM): the morphology score in assay [1] was 0.0377. Besides, the SARS-CoV-2 infection rate in assay [2] is 102% (inactive).

With `C/C(=C\C(N)C(=O)O)CP(=O)(O)O` (stereo unspecified) (10 µM), the morphology score in assay [1] is 0.064. Also, the SARS-CoV-2 infection rate in assay [2] is 110% (inactive).

Turning to `CC1=C(/C=C/C(C)=C/C=C/C(C)=C/C=O)C(C)(C)CCC1` [retinaldehyde] (10 µM), the morphology score in assay [1] is -0.111. The SARS-CoV-2 infection rate in assay [2] is 114% (inactive).

As to `C[C@H](N)Cc1c[nH]cn1` [alpha-methylhistamine-dihydrobromide-(S)-(+)] (10 µM), the morphology score in assay [1] came out at 0.17. In assay [2], the SARS-CoV-2 infection rate was 99% (inactive).

Consider `Clc1ccc(C(OCCN2CCCCC2)c2ccccc2)cc1` (stereo unspecified) [cloperastine] (10 µM), for which the morphology score in assay [1] was determined as 0.412. In assay [2], the SARS-CoV-2 infection rate was 75.5% (inactive).

These data come from the supplement of paper PMC13380429.
